Binding signal data for 14 molecules are collected here from PMC12864922, “TDP-43 directly inhibits mRNA accumulation in neurites through modulation of mRNA stability”.

Whole data set: some 9,900 sequences, median “r (bound/input frequency ratio)” near 0.7, cut for the highest 2% near 6.5. What follows is part of a selection rich in the highest values, with near analogues and random picks from the rest.

B1: ENSMUSG00000029028.57|Lrrc47 (ssRNA)
RNA: GGGAGUUCUACAGUCCGACGAUCGCUUCGAUAUCCGCAUGCUAGUAGAUCUUUGUAGGUGUAGGUAUGCUGUAGGUAUCUGGGUGUGGGUAUGCUGUAGAUGUCUGUGUAGGUGUGGAUAUGCUGUAGGUAUCUGGGUGUGCUGUAGGUGUCUGUGUGGGUGUGGGUGUGCUGUGGGUGUCUGUGUGGGUGUGCUGUAGGUGUCUGUAGGUGUGGGUAUGCUGCAGGUGUGGGUGUGCUGUAGAUCUCUAUAGGUGUGGGUGUGCUGUAGGGGUCUGUGUGGGUAUAGGUGUGGGUGUGCUGUCUCUUGCGGUCGCACUAGUGUGGAAUUCUCGGGUGUCAAGG
B2: ENSMUSG00000061578.309|Ksr2 (ssRNA)
RNA: GGGAGUUCUACAGUCCGACGAUCGCUUCGAUAUCCGCAUGCUAAAGUAAGAGAGGAGAGAGCCAGGGAGGGCUGAAGCUCUGGGACCCUGAAGUGUCCCCCGGGAACUGGGACUCACUCAUCUUCUCCUGUUUGUAGCUCAAUGACCCAGUGGGUCACAGUUCUAGGCGCUCCAAGGAAGCCAGGGGAGGGGGACUCCUCAGGAAGGAGUGACCAGUCACCUGCCUCCCAGGGUUCUGCCUUGCCCUUAAGCUAGGGUCCUUCAAGCAUCCACAGACUUAGAGUGUGGUGGUAACAUGCUUGUCUCUUGCGGUCGCACUAGUGUGGAAUUCUCGGGUGUCAAGG
B3: ENSMUSG00000032194.289|Kank2 (ssRNA)
RNA: GGGAGUUCUACAGUCCGACGAUCGCUUCGAUAUCCGCAUGCUAGUGUGGGGUGGGUGGAUGGAUAAAUGAGCAAUGGAUGAGAAACUGGGUUGGCUGGUGGGUAGAUGUCAUGAUGGAGUCUUUGCACGUGUAUGAAACAGAAAACCAAACUUCAGGACAGACAGCUGCUGGUGUCUCUGGAUGCUCACAGCCUAGGGCACAUUUGAAAGGUCGUGCUCUGAGCUGAGCCCUGAGUUCCAGCCUUGUAGCCAGCAAGGGAGUUUAUUUAAGGUUCUGGAAGCAUCAGCUAUGACCCAAAGCACCUCUUGCGGUCGCACUAGUGUGGAAUUCUCGGGUGUCAAGG
B4: ENSMUSG00000032194.288|Kank2 (ssRNA)
RNA: GGGAGUUCUACAGUCCGACGAUCGCUUCGAUAUCCGCAUGCUAGGAUGAGUGUGGGGUGGGUGGAUGGAUAAAUGAGCAAUGGAUGAGAAACUGGGUUGGCUGGUGGGUAGAUGUCAUGAUGGAGUCUUUGCACGUGUAUGAAACAGAAAACCAAACUUCAGGACAGACAGCUGCUGGUGUCUCUGGAUGCUCACAGCCUAGGGCACAUUUGAAAGGUCGUGCUCUGAGCUGAGCCCUGAGUUCCAGCCUUGUAGCCAGCAAGGGAGUUUAUUUAAGGUUCUGGAAGCAUCAGCUAUGACCCACUCUUGCGGUCGCACUAGUGUGGAAUUCUCGGGUGUCAAGG
B5: ENSMUSG00000032194.228|Kank2 (ssRNA)
RNA: GGGAGUUCUACAGUCCGACGAUCGCUUCGAUAUCCGCAUGCUAGUCCUCUCAAGUCUCCCUGUCGUAUCCAGAUCACAGCUGAACCCACUGGGCCUUGGCGCCAAACCUCAGCAGGGCAGCAUUGAGACUCAUGGACUAAAGGAAAGUGUUCACUCUUCUAGACAAGUGGGUCUCUUGGUUUGAUGGAGUCUUACUCCGCUUGAGUUUUGUAGAAGGGGUUUGUCUAAGGCAUAGAGGCUUGGUUGGCAUAAGAAAAUAAGAUGGACAGAUGGAUGGGUGGAUGGAUGGAUGGCUGAUUGAGUCUCUUGCGGUCGCACUAGUGUGGAAUUCUCGGGUGUCAAGG
B6: ENSMUSG00000032194.283|Kank2 (ssRNA)
RNA: GGGAGUUCUACAGUCCGACGAUCGCUUCGAUAUCCGCAUGCUAAUGGACAGGUGGGUGGAUGGAUGGGUGGACGGAUGAGUGUGGGGUGGGUGGAUGGAUAAAUGAGCAAUGGAUGAGAAACUGGGUUGGCUGGUGGGUAGAUGUCAUGAUGGAGUCUUUGCACGUGUAUGAAACAGAAAACCAAACUUCAGGACAGACAGCUGCUGGUGUCUCUGGAUGCUCACAGCCUAGGGCACAUUUGAAAGGUCGUGCUCUGAGCUGAGCCCUGAGUUCCAGCCUUGUAGCCAGCAAGGGAGUUUAUUCUCUUGCGGUCGCACUAGUGUGGAAUUCUCGGGUGUCAAGG
B7: ENSMUSG00000032194.287|Kank2 (ssRNA)
RNA: GGGAGUUCUACAGUCCGACGAUCGCUUCGAUAUCCGCAUGCUAGUGGACGGAUGAGUGUGGGGUGGGUGGAUGGAUAAAUGAGCAAUGGAUGAGAAACUGGGUUGGCUGGUGGGUAGAUGUCAUGAUGGAGUCUUUGCACGUGUAUGAAACAGAAAACCAAACUUCAGGACAGACAGCUGCUGGUGUCUCUGGAUGCUCACAGCCUAGGGCACAUUUGAAAGGUCGUGCUCUGAGCUGAGCCCUGAGUUCCAGCCUUGUAGCCAGCAAGGGAGUUUAUUUAAGGUUCUGGAAGCAUCAGCUAUCUCUUGCGGUCGCACUAGUGUGGAAUUCUCGGGUGUCAAGG
B8: ENSMUSG00000032194.281|Kank2 (ssRNA)
RNA: GGGAGUUCUACAGUCCGACGAUCGCUUCGAUAUCCGCAUGCUAAUGAAUGGAUGGAUGGACAGGUGGGUGGAUGGAUGGGUGGACGGAUGAGUGUGGGGUGGGUGGAUGGAUAAAUGAGCAAUGGAUGAGAAACUGGGUUGGCUGGUGGGUAGAUGUCAUGAUGGAGUCUUUGCACGUGUAUGAAACAGAAAACCAAACUUCAGGACAGACAGCUGCUGGUGUCUCUGGAUGCUCACAGCCUAGGGCACAUUUGAAAGGUCGUGCUCUGAGCUGAGCCCUGAGUUCCAGCCUUGUAGCCAGCACUCUUGCGGUCGCACUAGUGUGGAAUUCUCGGGUGUCAAGG
B9: ENSMUSG00000032194.282|Kank2 (ssRNA)
RNA: GGGAGUUCUACAGUCCGACGAUCGCUUCGAUAUCCGCAUGCUAGGAUGGAUGGACAGGUGGGUGGAUGGAUGGGUGGACGGAUGAGUGUGGGGUGGGUGGAUGGAUAAAUGAGCAAUGGAUGAGAAACUGGGUUGGCUGGUGGGUAGAUGUCAUGAUGGAGUCUUUGCACGUGUAUGAAACAGAAAACCAAACUUCAGGACAGACAGCUGCUGGUGUCUCUGGAUGCUCACAGCCUAGGGCACAUUUGAAAGGUCGUGCUCUGAGCUGAGCCCUGAGUUCCAGCCUUGUAGCCAGCAAGGGAGCUCUUGCGGUCGCACUAGUGUGGAAUUCUCGGGUGUCAAGG
B10: ENSMUSG00000028439.221|Fam219a (ssRNA)
RNA: GGGAGUUCUACAGUCCGACGAUCGCUUCGAUAUCCGCAUGCUAAGCUCCUAAGCAAUUCCCAGGCUUCUCUAGGGCUUCAGUUCUCACAACUGGAAAAUAAAGAGUAGCUGACAUCACCGACAGAGUCUUUUCAUACCAGAAGGAAUUUCUUCACAGGAGUUUCUGCAAAAGACUAUGACAUCUGUGUGUCUGUGGUCUCACGAGGUACCUGGAGGUGUAUGUGCACGGACAUGGGAAGUACGUGAAGAUUUAUUUCGGGAAAAGUGGUGUGUGUGUAGCUGUACUGGGUGUCAUGUAUGCUGCUCUUGCGGUCGCACUAGUGUGGAAUUCUCGGGUGUCAAGG
B11: ENSMUSG00000028439.220|Fam219a (ssRNA)
RNA: GGGAGUUCUACAGUCCGACGAUCGCUUCGAUAUCCGCAUGCUAUCCCUGAGCUCCUAAGCAAUUCCCAGGCUUCUCUAGGGCUUCAGUUCUCACAACUGGAAAAUAAAGAGUAGCUGACAUCACCGACAGAGUCUUUUCAUACCAGAAGGAAUUUCUUCACAGGAGUUUCUGCAAAAGACUAUGACAUCUGUGUGUCUGUGGUCUCACGAGGUACCUGGAGGUGUAUGUGCACGGACAUGGGAAGUACGUGAAGAUUUAUUUCGGGAAAAGUGGUGUGUGUGUAGCUGUACUGGGUGUCAUGUCUCUUGCGGUCGCACUAGUGUGGAAUUCUCGGGUGUCAAGG
B12: ENSMUSG00000028439.219|Fam219a (ssRNA)
RNA: GGGAGUUCUACAGUCCGACGAUCGCUUCGAUAUCCGCAUGCUAGCAUUCUCCCUGAGCUCCUAAGCAAUUCCCAGGCUUCUCUAGGGCUUCAGUUCUCACAACUGGAAAAUAAAGAGUAGCUGACAUCACCGACAGAGUCUUUUCAUACCAGAAGGAAUUUCUUCACAGGAGUUUCUGCAAAAGACUAUGACAUCUGUGUGUCUGUGGUCUCACGAGGUACCUGGAGGUGUAUGUGCACGGACAUGGGAAGUACGUGAAGAUUUAUUUCGGGAAAAGUGGUGUGUGUGUAGCUGUACUGGGUGCUCUUGCGGUCGCACUAGUGUGGAAUUCUCGGGUGUCAAGG
B13: ENSMUSG00000032194.229|Kank2 (ssRNA)
RNA: GGGAGUUCUACAGUCCGACGAUCGCUUCGAUAUCCGCAUGCUAUCAAGUCUCCCUGUCGUAUCCAGAUCACAGCUGAACCCACUGGGCCUUGGCGCCAAACCUCAGCAGGGCAGCAUUGAGACUCAUGGACUAAAGGAAAGUGUUCACUCUUCUAGACAAGUGGGUCUCUUGGUUUGAUGGAGUCUUACUCCGCUUGAGUUUUGUAGAAGGGGUUUGUCUAAGGCAUAGAGGCUUGGUUGGCAUAAGAAAAUAAGAUGGACAGAUGGAUGGGUGGAUGGAUGGAUGGCUGAUUGAGUGGGUGGCUCUUGCGGUCGCACUAGUGUGGAAUUCUCGGGUGUCAAGG
B14: ENSMUSG00000032194.230|Kank2 (ssRNA)
RNA: GGGAGUUCUACAGUCCGACGAUCGCUUCGAUAUCCGCAUGCUACUCCCUGUCGUAUCCAGAUCACAGCUGAACCCACUGGGCCUUGGCGCCAAACCUCAGCAGGGCAGCAUUGAGACUCAUGGACUAAAGGAAAGUGUUCACUCUUCUAGACAAGUGGGUCUCUUGGUUUGAUGGAGUCUUACUCCGCUUGAGUUUUGUAGAAGGGGUUUGUCUAAGGCAUAGAGGCUUGGUUGGCAUAAGAAAAUAAGAUGGACAGAUGGAUGGGUGGAUGGAUGGAUGGCUGAUUGAGUGGGUGGGUGGGUCUCUUGCGGUCGCACUAGUGUGGAAUUCUCGGGUGUCAAGG

TDP-43, sequence (Q13148 whole entry): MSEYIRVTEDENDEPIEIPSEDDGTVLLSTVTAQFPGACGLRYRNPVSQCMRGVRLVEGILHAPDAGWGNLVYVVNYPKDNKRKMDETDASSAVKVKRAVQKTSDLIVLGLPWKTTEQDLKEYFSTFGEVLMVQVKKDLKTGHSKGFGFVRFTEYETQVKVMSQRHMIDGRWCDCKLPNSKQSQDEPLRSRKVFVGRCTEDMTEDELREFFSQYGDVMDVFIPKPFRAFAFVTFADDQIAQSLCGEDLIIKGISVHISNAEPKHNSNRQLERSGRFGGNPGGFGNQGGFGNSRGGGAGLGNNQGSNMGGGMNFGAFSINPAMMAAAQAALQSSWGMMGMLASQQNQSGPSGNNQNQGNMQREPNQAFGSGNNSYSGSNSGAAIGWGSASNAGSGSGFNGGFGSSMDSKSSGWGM

The target of the test is TDP-43 (Homo sapiens, UniProt Q13148 1-414). Briefly: RNA Bind-n-Seq with designed 260-mer pool; 25 mM Tris-HCl, 150 mM KCl, 3 mM MgCl2, BSA (printed 500 mg/mL), 20 units/mL SUPERase IN; pH not stated; 500 nM RNA pool, 1 h, 4 C; TDP-43 5, 50, 500 nM; high values mean tight binding. The note with it: protein: recombinant; tags: SBP (GST cleaved off with PreScission; pGEX-GST-SBP). The method in brief:
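In 25 mM Tris-HCl, 150 mM KCl, 3 mM MgCl2, BSA and SUPERase IN, 500 nM of an in vitro-transcribed 260-nt 3′ UTR oligo pool was incubated for 1 h at 4 °C with SBP-tagged TDP-43 (5, 50 or 500 nM) captured on streptavidin beads. RNA remaining after washes was biotin-eluted, reverse transcribed, PCR-amplified and sequenced. Binding, R, is the bound-sample abundance of each oligo, normalized to mapped reads, divided by its abundance in input. Each duplicate used a separate, independent protein batch.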
Regarding B1, the binding signal is 6.24 R (bound/input frequency ratio).
With B2, the binding signal was 1.33 R (bound/input frequency ratio).
With B3, the binding signal was 3.69 R (bound/input frequency ratio).
With B4 the figure was 6.68 R (bound/input frequency ratio); with B5, 7.26 R (bound/input frequency ratio); with B6, 3.66 R (bound/input frequency ratio).
The same measure for B7: 5.94 R (bound/input frequency ratio); for B8: 6.24 R (bound/input frequency ratio).
The same measure for B9: 6.52 R (bound/input frequency ratio).
For the molecule B10, the binding signal is 2.59 R (bound/input frequency ratio).
With B11 the figure was 6.53 R (bound/input frequency ratio); with B12, 1.85 R (bound/input frequency ratio).
B13: the binding signal is 4.54 R (bound/input frequency ratio).
With B14 the figure was 4.66 R (bound/input frequency ratio).
